# Reference: the supplement of paper PMC12282887
# ± gives the standard deviation of the averaged measurements.
# Test system: E. coli BW25113 micFp lux reporter
# Test: promoter activity interaction Z-score (Lux/OD deviation from empty-vector control); higher = stronger promoter induction by the compound
# Conditions: 0.13 µg/ml; genetic background: Δrob
# In short: (§1)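 At 37°C, E. coli BW25113 reporter cultures in 40 µl LB Lennox in 384-well plates were read for OD600 and luminescence every 30 min for 12 h. Windows were 0–8 h for wild type and 1–9 h for deletion strains, and wells under 10% of the median growth value were removed. The score is the Z-transformed residual of growth-normalised luminescence against a control fit.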
row,SMILES,promoter activity interaction Z-score
1,N=C(NCCCCCCNC(=N)NC(=N)Nc1ccc(Cl)cc1)NC(=N)Nc1ccc(Cl)cc1 [Chlorhexidine],-0.0382 ± 0.027
2,CCN1CCN(C(=O)N[C@@H](C(=O)N[C@@H]2C(=O)N3[C@@H]2SC(C)(C)[C@@H]3C(=O)O)c2ccccc2)C(=O)C1=O [Piperacillin],-0.0193 ± 0.093
3,CO[C@@]12[C@H](COC(N)=O)C3=C(C(=O)C(C)=C(N)C3=O)N1C[C@@H]1N[C@@H]12 [Mitomycin C],0.135 ± 0.19

# Same assay, conditions: 0.13 µg/ml; genetic background: ΔsoxS
row,SMILES,promoter activity interaction Z-score
1,N=C(NCCCCCCNC(=N)NC(=N)Nc1ccc(Cl)cc1)NC(=N)Nc1ccc(Cl)cc1 [Chlorhexidine],-0.0137 ± 0.079
2,CCN1CCN(C(=O)N[C@@H](C(=O)N[C@@H]2C(=O)N3[C@@H]2SC(C)(C)[C@@H]3C(=O)O)c2ccccc2)C(=O)C1=O [Piperacillin],-0.266 ± 0.18
3,CO[C@@]12[C@H](COC(N)=O)C3=C(C(=O)C(C)=C(N)C3=O)N1C[C@@H]1N[C@@H]12 [Mitomycin C],0.423 ± 0.057

# Same assay, conditions: 0.25 µg/ml; genetic background: wild type
row,SMILES,promoter activity interaction Z-score
1,C/C(=C\C(=O)OCCCCCCCCC(=O)O)C[C@@H]1OC[C@H](C[C@@H]2O[C@H]2[C@@H](C)[C@H](C)O)[C@@H](O)[C@H]1O [Pseudomonic acid],-0.00251 ± 0.014
2,N=C(NCCCCCCNC(=N)NC(=N)Nc1ccc(Cl)cc1)NC(=N)Nc1ccc(Cl)cc1 [Chlorhexidine],0.112 ± 0.098
3,CO[C@@]12[C@H](COC(N)=O)C3=C(C(=O)C(C)=C(N)C3=O)N1C[C@@H]1N[C@@H]12 [Mitomycin C],0.189 ± 0.054

# Same assay, conditions: 0.25 µg/ml; genetic background: ΔmarA
row,SMILES,promoter activity interaction Z-score
1,C/C(=C\C(=O)OCCCCCCCCC(=O)O)C[C@@H]1OC[C@H](C[C@@H]2O[C@H]2[C@@H](C)[C@H](C)O)[C@@H](O)[C@H]1O [Pseudomonic acid],-0.0765 ± 0.049
2,N=C(NCCCCCCNC(=N)NC(=N)Nc1ccc(Cl)cc1)NC(=N)Nc1ccc(Cl)cc1 [Chlorhexidine],-0.0647 ± 0.035
3,CO[C@@]12[C@H](COC(N)=O)C3=C(C(=O)C(C)=C(N)C3=O)N1C[C@@H]1N[C@@H]12 [Mitomycin C],0.0506 ± 0.14

# Same assay, conditions: 0.25 µg/ml; genetic background: Δrob
row,SMILES,promoter activity interaction Z-score
1,C/C(=C\C(=O)OCCCCCCCCC(=O)O)C[C@@H]1OC[C@H](C[C@@H]2O[C@H]2[C@@H](C)[C@H](C)O)[C@@H](O)[C@H]1O [Pseudomonic acid],0.0594 ± 0.055
2,N=C(NCCCCCCNC(=N)NC(=N)Nc1ccc(Cl)cc1)NC(=N)Nc1ccc(Cl)cc1 [Chlorhexidine],-0.172 ± 0.038
3,CO[C@@]12[C@H](COC(N)=O)C3=C(C(=O)C(C)=C(N)C3=O)N1C[C@@H]1N[C@@H]12 [Mitomycin C],-0.0293 ± 0.023

# Same assay, conditions: 0.25 µg/ml; genetic background: ΔsoxS
row,SMILES,promoter activity interaction Z-score
1,C/C(=C\C(=O)OCCCCCCCCC(=O)O)C[C@@H]1OC[C@H](C[C@@H]2O[C@H]2[C@@H](C)[C@H](C)O)[C@@H](O)[C@H]1O [Pseudomonic acid],-0.253 ± 0.16
2,N=C(NCCCCCCNC(=N)NC(=N)Nc1ccc(Cl)cc1)NC(=N)Nc1ccc(Cl)cc1 [Chlorhexidine],-0.0807 ± 0.32
3,CO[C@@]12[C@H](COC(N)=O)C3=C(C(=O)C(C)=C(N)C3=O)N1C[C@@H]1N[C@@H]12 [Mitomycin C],-0.0557 ± 0.14

# Test system: E. coli BW25113 ompFp lux reporter
# Test: as above
# Conditions: 0.13 µg/ml; genetic background: wild type
# In short: as §1
row,SMILES,promoter activity interaction Z-score
1,N=C(NCCCCCCNC(=N)NC(=N)Nc1ccc(Cl)cc1)NC(=N)Nc1ccc(Cl)cc1 [Chlorhexidine],0.528 ± 0.026
2,CCN1CCN(C(=O)N[C@@H](C(=O)N[C@@H]2C(=O)N3[C@@H]2SC(C)(C)[C@@H]3C(=O)O)c2ccccc2)C(=O)C1=O [Piperacillin],0.0298 ± 0.29
3,CO[C@@]12[C@H](COC(N)=O)C3=C(C(=O)C(C)=C(N)C3=O)N1C[C@@H]1N[C@@H]12 [Mitomycin C],0.0398 ± 0.41

# Same assay, conditions: 0.13 µg/ml; genetic background: ΔmarA
row,SMILES,promoter activity interaction Z-score
1,N=C(NCCCCCCNC(=N)NC(=N)Nc1ccc(Cl)cc1)NC(=N)Nc1ccc(Cl)cc1 [Chlorhexidine],-0.185 ± 0.099
2,CCN1CCN(C(=O)N[C@@H](C(=O)N[C@@H]2C(=O)N3[C@@H]2SC(C)(C)[C@@H]3C(=O)O)c2ccccc2)C(=O)C1=O [Piperacillin],0.086 ± 0.054
3,CO[C@@]12[C@H](COC(N)=O)C3=C(C(=O)C(C)=C(N)C3=O)N1C[C@@H]1N[C@@H]12 [Mitomycin C],1.58 ± 1

# Same assay, conditions: 0.13 µg/ml; genetic background: Δrob
row,SMILES,promoter activity interaction Z-score
1,N=C(NCCCCCCNC(=N)NC(=N)Nc1ccc(Cl)cc1)NC(=N)Nc1ccc(Cl)cc1 [Chlorhexidine],0.2991 ± 0.00077
2,CCN1CCN(C(=O)N[C@@H](C(=O)N[C@@H]2C(=O)N3[C@@H]2SC(C)(C)[C@@H]3C(=O)O)c2ccccc2)C(=O)C1=O [Piperacillin],-0.035 ± 0.23
3,CO[C@@]12[C@H](COC(N)=O)C3=C(C(=O)C(C)=C(N)C3=O)N1C[C@@H]1N[C@@H]12 [Mitomycin C],0.963 ± 0.14

# Same assay, conditions: 0.13 µg/ml; genetic background: ΔsoxS
row,SMILES,promoter activity interaction Z-score
1,N=C(NCCCCCCNC(=N)NC(=N)Nc1ccc(Cl)cc1)NC(=N)Nc1ccc(Cl)cc1 [Chlorhexidine],0.714 ± 0.18
2,CCN1CCN(C(=O)N[C@@H](C(=O)N[C@@H]2C(=O)N3[C@@H]2SC(C)(C)[C@@H]3C(=O)O)c2ccccc2)C(=O)C1=O [Piperacillin],-0.0829 ± 0.38
3,CO[C@@]12[C@H](COC(N)=O)C3=C(C(=O)C(C)=C(N)C3=O)N1C[C@@H]1N[C@@H]12 [Mitomycin C],0.857 ± 0.077
